Consider 41 compounds from PubChem BioAssay (NCI).

The panel holds about 79,000 compounds, 15% with a hit somewhere; the sample as a whole holds those more often. Unmarked numbers belong to inactive results. The source made the active and inactive calls. Rule as the data show it: active = growth inhibition above about 70%; inactive = the rest.

Assay [1] is described as follows: NCI Yeast Anticancer Drug Screen. Data for the rad50 strain (AID 155).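 Also: 0% = growth of vehicle-only cultures of the same strain.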 The conditions noted are these: S. cerevisiae rad50 strain growth inhibition; at 50.0 µM; stronger effect = higher value. In outline:
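A DNA repair-deficient yeast mutant serves as the test organism; compound-induced growth inhibition is calculated against vehicle-treated cells.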

A short description of assay [2]: NCI Yeast Anticancer Drug Screen. Data for the mec2-1 strain (AID 157). The conditions noted are these: S. cerevisiae mec2-1 strain, at 50.0 µM, stronger effect = higher value. In outline:
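Mutant yeast (mec2-1) grown with compound; growth inhibition relative to vehicle control reported.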

Assay [3] is described as follows: NCI Yeast Anticancer Drug Screen. Data for the sgs1 mgt1 strain (AID 161).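 Also: 0% = growth of cultures given vehicle only.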 Particulars: S. cerevisiae sgs1 mgt1 strain, at 50.0 µM, stronger effect = higher value. Put shortly: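 Growth of a repair-deficient yeast mutant was monitored after compound treatment and expressed as inhibition relative to vehicle-treated cultures.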
Assay [4] can be described thus: NCI Yeast Anticancer Drug Screen. Data for the cln2 rad14 strain (AID 165).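 Also: 0% = growth equal to vehicle treated cultures.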 Particulars: S. cerevisiae cln2 rad14 strain, at 50.0 µM, stronger effect = higher value. In outline:
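Readout is yeast growth inhibition versus vehicle-treated controls, using a strain with cln2 and rad14 alterations exposed to compound.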

A short description of assay [5]: NCI Yeast Anticancer Drug Screen. Data for the bub3 strain (AID 167). The conditions noted are these: S. cerevisiae bub3 mutant strain, at 50.0 µM, stronger effect = higher value. Put shortly:
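Inhibition values come from growth of compound-treated mutant yeast normalised to vehicle-treated controls.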

Assay [6] is described as follows: NCI Yeast Anticancer Drug Screen. Data for the mlh1 rad18 strain (AID 175). The conditions noted are these: S. cerevisiae mlh1 rad18 strain growth inhibition; at 50.0 µM; stronger effect = higher value. Put shortly: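 Genetically defined yeast (DNA repair-deficient) exposed to compounds; growth inhibition determined relative to vehicle.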

As for `CCNC(=O)NCCN1CCOCC1`, the growth inhibition was -3.55% in assay [1]; -8% in assay [2]; -3.1% in assay [3]; -75% in assay [4]; 7.05% in assay [5]; -2% in assay [6].
In the case of `C=C(Nc1ccc(OC)cc1OC)C(=O)Cc1cccc[n+]1[O-]`, the growth inhibition in assay [1] was 6.25%; in assay [2], -2.45%; in assay [3], -10.5%; in assay [4], -2.4%; in assay [5], -3.4%; in assay [6], -8.8%.
Consider `Cc1ccc([B-]23OCC[N+]2(CNC(=O)c2ccccc2O)CCO3)cc1` (stereo unspecified), for which the growth inhibition in assay [1] is 25.6%; in assay [2] it was -4.4%; in assay [3], 4.1%; in assay [4] it was 3.6%; in assay [5], 4.05%; in assay [6], 12.8%.
In the case of `Cc1c2c(n3c(nc4ccccc43)c1C#N)SCC2`, the growth inhibition in assay [1] was -51.3%; in assay [2] it was -49.3%; in assay [3], -44.5%; in assay [4], -8.5%; in assay [5] it was -22%; in assay [6], -17.5%.
On to `CCNC(=O)[B-][N+](C)(C)C`, for which the growth inhibition in assay [1] is 6.75%; in assay [2], 0.05%; in assay [3], 3.75%; in assay [4], 35.4%; in assay [5] it was -12.4%; in assay [6] it was 4.5%.
Take `CCOC(=O)C(Cc1c[nH]c2ccccc12)NC(C)=O` (stereo unspecified): the growth inhibition is 22.2% in assay [1]; 28.6% in assay [2]; 23.6% in assay [3]; -9.9% in assay [4]; 41.9% in assay [5]; 19.2% in assay [6].
Turning to `CC1(C)C2CC(=O)C1(C)C(OCc1ccccc1)C2` (stereo unspecified), the growth inhibition was -21.2% in assay [1]; 12.6% in assay [2]; 6.1% in assay [3]; 22.1% in assay [4]; -18.1% in assay [5]; 5.1% in assay [6].
Regarding `CSCSCC(CO)NC(=O)/C=C\c1ccccc1` (stereo unspecified), the growth inhibition in assay [1] was -0.7%; in assay [2] it was -4.05%; in assay [3], 7.15%; in assay [4], -21.7%; in assay [5] it was 4%; in assay [6], 3.5%.
Regarding `CC(C)=CCC/C(C)=C/CN`, the growth inhibition is 9.25% in assay [1]; -2.6% in assay [2]; 20.4% in assay [3]; -17.6% in assay [4]; 9% in assay [5]; 6.15% in assay [6].
For the compound `N#CCCC1C(=O)CCCC1=O`, the growth inhibition was 0.2% in assay [1]; 9.2% in assay [2]; -0.85% in assay [3]; -13.6% in assay [4]; 6.9% in assay [5]; 12.9% in assay [6].
`COc1ccc(CN2COc3c(ccc4ccccc34)C2)cc1`: the growth inhibition in assay [1] is 36.1%; in assay [2], 22.9%; in assay [3], 31.1%; in assay [4] it was 17.4%; in assay [5] it was 12.6%; in assay [6], 30.9%.
Turning to `CCCOc1ccc(/C=C\c2cc(OC)c(OC)c(OC)c2)cc1`, the growth inhibition was 0.85% in assay [1]; 3.9% in assay [2]; -2.05% in assay [3]; 3.4% in assay [4]; 10.1% in assay [5]; 43.5% in assay [6].
As for `CC(C)(C)Oc1cc(F)c(C(C)(C)C)cc1C(C)(C)C`, the growth inhibition was -4% in assay [1]; -7.4% in assay [2]; -2.4% in assay [3]; 8.75% in assay [4]; 0.05% in assay [5]; 10.7% in assay [6].
For the compound `COc1ccc(/C=C2/SC(=Nc3ccccc3)N(NC(=O)Cc3ccccc3)C2=O)cc1`, the growth inhibition in assay [1] is -22.7%; in assay [2], -14.2%; in assay [3], 13.7%; in assay [4], -16.6%; in assay [5], -26.6%; in assay [6], -22.2%.
For the compound `CCCN(CCCC(NC(C)=O)C(=O)NCc1ccccc1)C(=O)N(C)N=O` (stereo unspecified), the growth inhibition in assay [1] was -21.1%; in assay [2], -24.8%; in assay [3], -4.25%; in assay [4] it was 19.9%; in assay [5], -14.8%; in assay [6] it was -11.9%.
With `CCOC(=O)CCC(C(=O)c1cccnc1)c1ccccn1` (stereo unspecified), the growth inhibition was -4% in assay [1]; -3.6% in assay [2]; 6.7% in assay [3]; -52.9% in assay [4]; -4.6% in assay [5]; -7.05% in assay [6].
Take `O=C(N/N=C\c1cccc(O)c1)c1ccncc1`: the growth inhibition in assay [1] was 1.75%; in assay [2] it was 11.9%; in assay [3], -37.5%; in assay [4] it was -19.4%; in assay [5] it was 3%; in assay [6], -1.05%.
In the case of `CCCCCC/C=C\CCCCCCCCCc1cccc(OC)c1O`, the growth inhibition in assay [1] was 18.4%; in assay [2] it was 6.65%; in assay [3] it was -4.3%; in assay [4], 14.5%; in assay [5], 7.8%; in assay [6], 11.7%.
Regarding `CC(C)CC(NC(=O)CCCCCl)C(=O)O` (stereo unspecified), the growth inhibition is -1.85% in assay [1]; -4.65% in assay [2]; 0.25% in assay [3]; 2.75% in assay [4]; -3.4% in assay [5]; 6.05% in assay [6].
`O=C1S/C(=C2\C(=O)N(CN3CCCCC3)c3ccc(Br)cc32)C(=O)N1CN1CCCCC1`: the growth inhibition was 37.4% in assay [1]; -2.9% in assay [2]; 9.35% in assay [3]; -2.05% in assay [4]; -1.6% in assay [5]; 22.2% in assay [6].
On to `N#CC(C(=O)CCC(=O)Nc1ccc(Cl)c(Cl)c1)c1ccc(Cl)cc1` (stereo unspecified), for which the growth inhibition is -12.9% in assay [1]; -29.9% in assay [2]; 18.1% in assay [3]; 15.4% in assay [4]; 8.4% in assay [5]; -2.2% in assay [6].
With `O=[N+]([O-])c1ccc(Oc2c3ccccc3nc3ccccc23)cc1`, the growth inhibition in assay [1] is 11.3%; in assay [2], -3.7%; in assay [3], 19.6%; in assay [4], -1.8%; in assay [5] it was -1.4%; in assay [6], 14.4%.
As for `O=C(CBr)OCCC1CCCCC1`, the growth inhibition was 49.2% in assay [1]; 4.7% in assay [2]; 47.9% in assay [3]; -36.5% in assay [4]; 3.05% in assay [5]; 32.5% in assay [6].
For the compound `CCCOc1cc(C)c(C(=O)OC(C)CN2CCCC2)c(C)c1` (stereo unspecified), the growth inhibition is 3.5% in assay [1]; -22.4% in assay [2]; 15.8% in assay [3]; -43.7% in assay [4]; -2.1% in assay [5]; -20.4% in assay [6].
Turning to `CCCCCCCCCCCCCCCCCCC1=CC(=O)c2ccccc2C1=O`, the growth inhibition was 16.1% in assay [1]; 3% in assay [2]; 25.6% in assay [3]; 31% in assay [4]; 8.4% in assay [5]; 14.9% in assay [6].
Turning to `C[n+]1cccc(NC(=O)COc2ccc(Cl)c(Cl)c2)c1`, the growth inhibition in assay [1] was 15.3%; in assay [2], 3.95%; in assay [3], -5.4%; in assay [4], -18%; in assay [5] it was -1.75%; in assay [6] it was 21.5%.
Consider `CC(C)SCCC#N`, for which the growth inhibition in assay [1] is 13%; in assay [2] it was -8.55%; in assay [3], -13.1%; in assay [4], -5.5%; in assay [5], -3.7%; in assay [6] it was -4.75%.
For the compound `COC1OC(CO)C(OC(C)=O)C(OC(C)=O)C1OC(C)=O` (stereo unspecified), the growth inhibition in assay [1] was -2.05%; in assay [2], 16.5%; in assay [3], 2.9%; in assay [4], -14.5%; in assay [5], 12.6%; in assay [6], 1.8%.
With `O=[N+]([O-])c1cccc(/C=N\O)c1`, the growth inhibition was -17.8% in assay [1]; -8.45% in assay [2]; -9.9% in assay [3]; -7.45% in assay [4]; -1.2% in assay [5]; -8.4% in assay [6].
For `CCOC(=O)c1nnc2cc(-c3ccccc3)nn2c1C`, the growth inhibition was 6.65% in assay [1]; 0.6% in assay [2]; 18.1% in assay [3]; 25.4% in assay [4]; 41.4% in assay [5]; 28.6% in assay [6].
`O=[N+]([O-])c1cc(Cl)ccc1Sc1ccccc1`: the growth inhibition was 39.6% in assay [1]; 8.25% in assay [2]; 34.3% in assay [3]; 21.9% in assay [4]; 24.7% in assay [5]; 27.3% in assay [6].
With `CN1CCN(S(=O)(=O)C(c2ccccc2)C2(O)CCCCC2)CC1` (stereo unspecified), the growth inhibition in assay [1] is -1.3%; in assay [2] it was 10.2%; in assay [3] it was 9.05%; in assay [4], -6.25%; in assay [5] it was -8.15%; in assay [6] it was 12.2%.
Consider `COP(=O)(OC)C1c2cc(Cl)ccc2-c2c(Cl)cc(Cl)cc21` (stereo unspecified), for which the growth inhibition in assay [1] is 88.8% (active); in assay [2] it was 67.9%; in assay [3] it was 83.7% (active); in assay [4] it was 49.5%; in assay [5], 32.6%; in assay [6], 68.8%.
Turning to `CC(NNC(=S)N1CCC(c2ccccc2)CC1)c1ccc2ccccc2n1` (stereo unspecified), the growth inhibition was -48.9% in assay [1]; 9.25% in assay [2]; 29.9% in assay [3]; 11.5% in assay [4]; -2% in assay [5]; 26.9% in assay [6].
Regarding `CC1=NNC(=O)C1`, the growth inhibition in assay [1] was 4.65%; in assay [2] it was -0.4%; in assay [3], -8.1%; in assay [4] it was -14.8%; in assay [5], -3.2%; in assay [6], 2.9%.
With `O=C1OC(c2cccc(Cl)c2)=N/C1=C\c1cc(Br)ccc1O`, the growth inhibition was 20.6% in assay [1]; 5.7% in assay [2]; 27.8% in assay [3]; 5.2% in assay [4]; -0.4% in assay [5]; 5.95% in assay [6].
With `Cc1ccc(C(=S)NC(=O)Nc2ccccc2)cc1`, the growth inhibition in assay [1] was -7.1%; in assay [2] it was 9.45%; in assay [3] it was -17.8%; in assay [4], -20.9%; in assay [5], 45.8%; in assay [6] it was 1.45%.
Consider `CCCCSC1=NCCN1`, for which the growth inhibition is 14.8% in assay [1]; 9.15% in assay [2]; -3.9% in assay [3]; 5.5% in assay [4]; 5.25% in assay [5]; 10.5% in assay [6].
Consider `O=CCC1CCCCC1`, for which the growth inhibition in assay [1] is -4.8%; in assay [2], -2.2%; in assay [3] it was -13.1%; in assay [4], 16.9%; in assay [5] it was 22.1%; in assay [6], 6.25%.
For `CC(CS)CS`, the growth inhibition in assay [1] is 6.85%; in assay [2], -0.5%; in assay [3], 6.95%; in assay [4], -8.75%; in assay [5] it was -0.8%; in assay [6] it was 37%.
In the case of `COc1cccc(N(CCO)C2CCCCC2)c1`, the growth inhibition in assay [1] was 12.8%; in assay [2], 4.2%; in assay [3] it was 18.2%; in assay [4] it was 15.7%; in assay [5], 10.9%; in assay [6], 2%.
